Test results from PubChem BioAssay.
Calls of active or inactive are those of the source.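 How the source made its calls, unless noted: active means inhibition above 20% together with a positive visual image hit; inconclusive means visual image hit but inhibition not above 20%; inactive means no visual image hit.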

Columns and labels:
[1] = inhibitors of TNFa-induced NFkB p65 translocation, primary screen, imaging, HUVEC, MLSMR starter and 10KST1 sets (AID 438); conditions: HUVEC TNFa-induced p65 nuclear translocation; cell count: measured here: nuclei count (cytotoxicity indicator), at 2.08 µM; inhibition: at 2 µM, stronger effect = higher value, 0% TNFa-plus-vehicle, 100% no-TNFa wells;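 further: compound added about 3h40 before a 20 min TNFalpha stimulation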;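 on inhibition: signal is the nuclear over cytoplasmic p65 intensity ratio per well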
[2] = reduction of polyQ htt aggregates in cells – imaging, exon1htt(103Q)mCFP cells, high-content imaging, primary screen (AID 483;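 active means visual image review flags a hit and inhibition of aggregation exceeds 20%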;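 further: compound exposure lasted 3 days before fixation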;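 on nuclei count: percent of the per-plate median nuclei count of sample wells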); conditions: exon1htt(103Q)mCFP cell line, aggregate imaging, at 2 µM; inhibition of aggregation: stronger effect = higher value; nuclei count: measured here: cell count, toxicity
[3] = endothelial E-selectin expression blockers – imaging, HUVEC, immunofluorescence, MLSMR starter and 10KST1 sets, primary screen (AID 487;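 active means visually confirmed hit in the image check and inhibition above 20%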;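 on inhibition: signal is fraction of cell area covered by stained E-selectin grains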;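 on nuclei count: 100% = median nuclei count of all wells on the same plate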); conditions: HUVEC TNFalpha-induced E-selectin immunofluorescence imaging, at 2 µM; inhibition: stronger effect = higher value; nuclei count: measured here: cell number, toxicity
[4] = target: Voltage-gated potassium channel subunit beta-2 (Rattus norvegicus) (UniProt P62483); test: inhibitors of rat Kvbeta2 reductase activity – biochemical, NADPH fluorescence, primary screen (AID 622;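 active means fluorescence slope higher than the sample average by over 3 SD, cut at about -0.22 in these data, passing the limit was not always enough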;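 further: slope of raw intensity against log time taken from 70 to 1610 s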); conditions: recombinant KvBeta, 4-cyanobenzaldehyde reduction, at 10 µM, stronger effect = higher value
[5] = target: Voltage-gated potassium channel subunit beta-2 (Rattus norvegicus) (UniProt P62483); test: enhancers of rat Kvbeta2 NADPH turnover – biochemical, NADPH fluorescence, primary screen (AID 623;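 active means NADPH fluorescence slope more negative than the mean of all samples by about 3 SD, 99.7% confidence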;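 further: fluorescence intensity change per second fitted from 20 to 320 s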); conditions: Recombinant KvBeta, NADPH fluorescence decrease slope, 10 min; at 10 µM; stronger effect = lower value
[6] = target: Alpha-2C adrenergic receptor (Homo sapiens) (UniProt P18825); test: compounds altering alpha2C-coupled GIRK flux – cell-based, HEK293 alpha2C/GIRK1/2, thallium flux, primary screen (AID 624;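 active means fluorescence slope after compound addition differing from the mean of all screened samples at 99.7% confidence, in either direction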;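 further: slope of fluorescence ratio to pre-addition baseline per second over 15 to 24 s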); conditions: thallium flux BTC fluorescence, at 10 µM, actives lie on both sides
[7] = blockers of RIG-like receptor reporter activation – cell-based, Sendai virus stimulus, luciferase, 10K MLSCN set, TLR/RLR signaling modifier project, primary screen (AID 602276;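 active means inhibition at or above 50% at 10 µM; inactive means inhibition below 50%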;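 further: firefly luciferase from ISG56 promoter only with Renilla not read in this screen; 0% = Sendai virus plus DMSO and 100% = medium plus DMSO without virus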); conditions: HEK293 RL24 IRF3 luciferase reporter, at 10 µM, stronger effect = higher value
[8] = TLR3 IRF3 reporter activation blockers – cell-based, poly I:C stimulus, luciferase, 10K MLSCN set, primary screen (AID 602277;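 active means inhibition of the reporter signal at or above 50%; inactive means inhibition below 50%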); conditions: HEK293-TLR3 RL24 IRF3 luciferase reporter, at 10 µM, stronger effect = higher value

Sequence of Voltage-gated potassium channel subunit beta-2 (Rattus norvegicus) (P62483 whole entry, looked up): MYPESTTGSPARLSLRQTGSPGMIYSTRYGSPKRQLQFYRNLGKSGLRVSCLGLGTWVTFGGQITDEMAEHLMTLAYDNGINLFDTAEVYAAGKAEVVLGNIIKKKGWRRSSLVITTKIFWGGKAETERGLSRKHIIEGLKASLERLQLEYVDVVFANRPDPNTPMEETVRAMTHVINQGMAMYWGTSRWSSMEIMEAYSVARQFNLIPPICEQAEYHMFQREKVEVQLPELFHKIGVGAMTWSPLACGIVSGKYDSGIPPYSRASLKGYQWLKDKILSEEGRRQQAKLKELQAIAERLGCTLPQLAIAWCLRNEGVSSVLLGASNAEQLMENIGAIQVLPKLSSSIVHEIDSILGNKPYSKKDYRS
Sequence of Alpha-2C adrenergic receptor (Homo sapiens) (P18825 whole entry, looked up): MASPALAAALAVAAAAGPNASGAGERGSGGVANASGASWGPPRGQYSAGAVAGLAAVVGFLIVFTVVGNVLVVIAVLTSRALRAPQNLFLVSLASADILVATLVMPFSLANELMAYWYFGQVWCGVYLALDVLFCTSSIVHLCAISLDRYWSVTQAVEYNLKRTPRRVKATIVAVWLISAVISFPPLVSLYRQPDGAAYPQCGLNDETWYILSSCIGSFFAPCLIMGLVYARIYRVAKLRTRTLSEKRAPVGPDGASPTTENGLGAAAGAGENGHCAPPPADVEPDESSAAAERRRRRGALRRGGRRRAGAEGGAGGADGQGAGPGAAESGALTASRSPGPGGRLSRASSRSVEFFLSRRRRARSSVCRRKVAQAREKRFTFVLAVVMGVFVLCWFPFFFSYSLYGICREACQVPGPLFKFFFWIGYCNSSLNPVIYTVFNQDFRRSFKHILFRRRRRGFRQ

Compound | cell count [1] | inhibition [1] | inhibition of aggregation [2] | nuclei count [2] [%] | inhibition [3] | nuclei count [3] [%] | fluorescence slope [4] | NADPH fluorescence slope [5] | slope [6] | inhibition [7] | inhibition [8]
CCN(C1CCCCC1)S(=O)(=O)c1ccc(S(=O)(=O)N2CCN(CCC#N)CC2)cc1 | 870 | 3.3% (inactive) | 8% (inactive) | 102 | -28.6% (inactive) | 108 | -0.584 (inactive) | -1.5e-05 (inactive) | 0.00677 (inactive) | -5.6% (inactive) | 52% (active)
COCCCN(C)C1CCN(C(=O)Nc2ccc(F)cc2)CC1 | 610 | -1.3% (inactive) | -8.7% (inactive) | 108 | -49.7% (inactive) | 102 | -0.582 (inactive) | -1.9e-06 (inactive) | 0.00654 (inactive) | 11% (inactive) | 36.9% (inactive)
COc1ccccc1-n1c(-c2cccnc2)n[nH]c1=S | 204 | -4.8% (inactive) | 17.2% (inactive) | 77 | -123% (inactive) | 107 | -0.598 (inactive) | -4.1e-06 (inactive) | 0.0043 (inactive) | -0.823% (inactive) | -12.6% (inactive)
CSc1ccc(Cn2nnc(C(=O)NCc3ccccc3)c2N)cc1 | 570 | -2.3% (inactive) | 17.3% (inactive) | 100 | -74.8% (inactive) | 134 | -0.478 (inactive) | -2e-05 (inactive) | 0.00597 (inactive) | 5.71% (inactive) | 12.9% (inactive)
CCN(CC)S(=O)(=O)c1cccc(-c2nnc(SCC(N)=O)n2CCc2ccccc2)c1 | 635 | -4.4% (inactive) | -2.2% (inactive) | 105 | -32.3% (inactive) | 125 | -0.592 (inactive) | -8.5e-06 (inactive) | 0.00663 (inactive) | 7.68% (inactive) | 11.1% (inactive)
COc1ccccc1OCC(=O)NCC1CCCCC1 | 394 | -28.2% (inactive) | 5.6% (inactive) | 108 | 28.4% (inactive) | 102 | -0.413 (inactive) | -2.9e-05 (inactive) | 0.00305 (inactive) | -1.17% (inactive) | -7.1% (inactive)
CCCCn1c(=O)[nH]c(=O)c2c1nc(COc1ccc(C#N)cc1)n2CCC | 337 | 3.4% (inactive) | -40.4% (inactive) | 97.4 | 32.8% (inactive) | 110 | -0.538 (inactive) | 6.8e-06 (inactive) | 0.00653 (inactive) | 10.1% (inactive) | 30.2% (inactive)
Cc1cc2cc(CN(CC3CCCO3)C(=O)c3cnccn3)c(=O)[nH]c2cc1C (stereo not drawn) | 330 | 5.3% (inactive) | -0.3% (inactive) | 107 | -22.4% (inactive) | 125 | -0.592 (inactive) | -5.9e-05 (inactive) | 0.00376 (inactive) | -3.76% (inactive) | -3.05% (inactive)
CC(=O)Nc1ccc(S(=O)(=O)N2CCC(c3nc4ccccc4[nH]3)CC2)cc1 | 232 | 0% (inactive) | 14.3% (inactive) | 93.3 | 17.7% (inactive) | 84.3 | -0.584 (inactive) | -6.2e-05 (inactive) | 0.00595 (inactive) | 7.22% (inactive) | 17.6% (inactive)
Cc1cc(C)nc(SCCS(=O)Cc2ccc(Cl)cc2)n1 (stereo not drawn) | 306 | -3.8% (inactive) | -16.7% (inactive) | 108 | 32.1% (inactive) | 95 | -0.503 (inactive) | 6.2e-06 (inactive) | 0.00559 (inactive) | 5.96% (inactive) | 8.92% (inactive)
C=CCn1c(SCC(=O)NCCCC)nc2scc(-c3ccco3)c2c1=O | 650 | -6.7% (inactive) | 2.2% (inactive) | 120 | -4.2% (inactive) | 99.8 | -0.444 (inactive) | -3.5e-05 (inactive) | 0.00561 (inactive) | 19.3% (inactive) | 28.9% (inactive)
CC(=O)c1ccc(-c2nc3ccccc3n2C)o1 | 365 | 4.7% (inactive) | -13.2% (inactive) | 105 | -11.8% (inactive) | 108 | -0.0212 (active) | 5.6e-07 (inactive) | 0.00571 (inactive) | -22.8% (inactive) | -73.6% (inactive)
O=S(=O)(c1ccc(-c2csc(-c3cccnc3)n2)cc1)N1CCCCC1 | 372 | -1.7% (inactive) | -2% (inactive) | 102 | -30.5% (inactive) | 116 | -0.604 (inactive) | -9e-06 (inactive) | 0.0051 (inactive) | -0.353% (inactive) | -37.2% (inactive)
CCOC(=O)c1[nH]c(=O)c2ccccc2c1O | 367 | -3.9% (inactive) | 2.9% (inactive) | 96.9 | -0.2% (inactive) | 116 | -0.512 (inactive) | -1.7e-05 (inactive) | 0.00472 (inactive) | -11.9% (inactive) | -8.42% (inactive)
CCS(=O)(=O)N1CCCC(C(=O)NCCc2ccc(OC)c(OC)c2)C1 (stereo not drawn) | 709 | -12.8% (inactive) | -9.5% (inactive) | 111 | 45.8% (inactive) | 109 | -0.43 (inactive) | 4.5e-06 (inactive) | 0.00594 (inactive) | -5.06% (inactive) | -6.59% (inactive)
O=C(Nn1cnnc1)C1Cc2ccccc2CN1S(=O)(=O)c1ccc(F)cc1 (stereo not drawn) | 326 | -6.7% (inactive) | 7.4% (inactive) | 95.2 | 0.9% (inactive) | 95.6 | -0.481 (inactive) | -2.7e-05 (inactive) | 0.00658 (inactive) | 14.1% (inactive) | 24.9% (inactive)
O=C(O)Cn1nc2ccccc2n1 | 396 | 5% (inactive) | 10.5% (inactive) | 100 | -55.1% (inactive) | 98.8 | -0.4 (inactive) | 1.5e-05 (inactive) | 0.00551 (inactive) | 14.6% (inactive) | 11.8% (inactive)
Cc1ccc(N=C2NC(=O)CS2)c(C)c1 | 607 | 7.4% (inactive) | 22.3% (inactive) | 95.2 | 59.4% (active) | 76.3 | -0.47 (inactive) | -2.8e-05 (inactive) | 0.00603 (inactive) | 2.6% (inactive) | 21.7% (inactive)
Cc1ccccc1-n1c(Cn2c(=O)sc3ccccc32)nnc1SCC(N)=O | 542 | 4.5% (inactive) | 4.1% (inactive) | 110 | -28.8% (inactive) | 111 | -0.518 (inactive) | -3.8e-05 (inactive) | 0.00845 (inactive) | 16.4% (inactive) | 25.2% (inactive)
COc1ccc(Cl)c(NCCC(=O)O)c1 | 632 | -4.2% (inactive) | 2.2% (inactive) | 110 | -96.7% (inactive) | 130 | -0.453 (inactive) | -0.000352 (inactive) | 0.00574 (inactive) | -8.17% (inactive) | -4.52% (inactive)
COCCNC(=O)CC(NS(=O)(=O)c1ccc(NC(C)=O)cc1)C(C)C (stereo not drawn) | 435 | 6.5% (inactive) | -1.2% (inactive) | 105 | -122% (inactive) | 107 | -0.397 (inactive) | -7.5e-05 (inactive) | 0.00454 (inactive) | 8.34% (inactive) | 25.9% (inactive)
COc1cc2c(=O)n(Cc3ccccc3)c(=O)n(CC(=O)NCc3ccco3)c2cc1OC | 358 | 3.5% (inactive) | -3.1% (inactive) | 107 | -319% (inactive) | 109 | -0.37 (inactive) | 9e-06 (inactive) | 0.0075 (inactive) | 23.8% (inactive) | 21.5% (inactive)
CCc1[nH]nc2c1C(c1ccncc1)C(C#N)=C(N)O2 (stereo not drawn) | 355 | 2.9% (inactive) | -6% (inactive) | 109 | -29.1% (inactive) | 123 | -0.507 (inactive) | -3.3e-05 (inactive) | 0.00643 (inactive) | -2.35% (inactive) | 3.94% (inactive)
COc1ccc(S(=O)(=O)N2Cc3ccccc3CC2C(=O)Nc2ccc(O)cc2)cc1OC (stereo not drawn) | 772 | -2.9% (inactive) | -7.4% (inactive) | 119 | -42.8% (inactive) | 114 | -0.556 (inactive) | -6e-05 (inactive) | 0.0071 (inactive) | 8.15% (inactive) | 29.5% (inactive)
CC1CN(C(=O)c2cc3cc(Cl)cc(Cl)c3oc2=O)CC(C)O1 (stereo not drawn) | 365 | 5.6% (inactive) | 1% (inactive) | 104 | -24.5% (inactive) | 100 | -0.474 (inactive) | -4.7e-06 (inactive) | 0.00693 (inactive) | 11.6% (inactive) | 23.5% (inactive)
COc1ccccc1Nc1nc(N)nc(-c2cc3ccccc3o2)n1 | 153 | 1.2% (inactive) | -7.1% (inactive) | 89.1 | 25.7% (inactive) | 85.7 | -0.332 (inactive) | -3.9e-05 (inactive) | 0.00555 (inactive) | -39.9% (inactive) | -99.9% (inactive)
CCOC(=O)c1cnc(C(C)(C)C)[nH]c1=O | 328 | -6.5% (inactive) | -6.3% (inactive) | 109 | -109% (inactive) | 142 | -0.318 (inactive) | -4.2e-05 (inactive) | 0.00422 (inactive) | 10.2% (inactive) | 17.4% (inactive)
CCCOc1ccc(OCCSc2ncccn2)cc1 | 811 | -13% (inactive) | 24.7% (inactive) | 108 | -93.3% (inactive) | 108 | -0.454 (inactive) | 2.1e-05 (inactive) | 0.0061 (inactive) | -39.4% (inactive) | -92% (inactive)
